Where “and” joins values, the source holds several entries; their conditions need not be identical. Equal entries are not always repeated. About 83,000 compounds went through this panel and 20% of them were active in at least one assay; those are over-represented in the sample as a whole.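 Compound tested at a single concentration for 48 hours in 96-well plates; a percent growth value below 10 was scored as active.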 Values without a mark were called inactive. Calls of active or inactive are those of the source.
The compounds below were run on MCF7 breast (assay: NCI-60 one-dose screen, 48 h (100 = growth as untreated, 0 = no growth, -100 = all killed)). Conditions: 10 µM.
Procedure: Growth inhibition of the MCF7 human tumor cell line is measured as a screen for anti-cancer activity. Cells are grown in 96 well plates and exposed to the test compound for 48 hours. Compounds are tested at a single concentration, which is 10^-5 M for most compounds. The reported endpoint is percent growth (GI% or GIPRCNT), where numbers from 0 - 100% represent growth inhibition, and numbers from -100% - 0 represent cell death. For example, a value of 40 represents 60% growth inhibition. A value of 0 means no net growth occurred over the course of the experiment. A value of -40 indicates 40% of cells at the beginning of the experiment died by the end of the experiment. A value of -100 means all cells are dead at the end of the experiment.
NCI-60 Human Tumor Cell Lines Screen was performed using the standard one-dose NCI protocol, which is described in more detail at https://dtp.cancer.gov/discovery_development/nci-60/default.htm.
Compounds with GIPRCNT values below 10 were considered active. Activity score was based on GIPRCNT using the following formula: […]
Score is 0 for GIPRCNT values of 100 or above, 50 for GIPRCNT values of 0, and 100 for GIPRCNT values of -100.
Work on `C=CC(C)(C)n1cc(C2=C(O)C(=O)C(c3cn(C(C)(C)C=C)c4ccccc34)=C(O)C2=O)c2ccccc21` yielded a growth of 96.1%.

Same assay, conditions: 10 µM unless noted
`CC(C)(C)[Si](C)(C)OCC1OC(n2cnc3c(N)ncnc32)CC1OS(C)(=O)=O` (stereo not given) gave a growth of 105%.
`NC(CCl)=NCC12CC3CC(CC(C3)C1)C2` was tested, and the growth was -29.1% (active).
Compound `CN(C)CCOC(=O)Nc1ccc(Cc2ccc(NC(=O)OCCN(C)C)cc2)cc1` has a growth of 44.9% [100 µM].
With `Cc1ccc(/C=N/NC(N)=S)s1` the growth was 100%.
`Cc1cc(C(=O)NN)c(C#N)c(=O)[nH]1` was tested, and the growth was 93%.
With `CCOC(=O)c1ccc(Nc2sc(C(=O)c3ccc(Br)cc3)c(N)c2C#N)cc1` the growth was 9% (active).
`O=C(O)Cc1ccc(Cl)cc1` showed a growth of 99.2%.
Work on `COC1CC(OC(=O)c2ccc([N+](=O)[O-])cc2)C(COC(=O)c2ccc([N+](=O)[O-])cc2)O1` (stereo not given) yielded a growth of 91.5%.
`COc1ccc(C(=O)/C(=N/Nc2ccccc2)c2ccc(OC)cc2)cc1` gave a growth of 95.2%.
In the case of `Nc1cc2c(cc1Cl)C(=O)c1ccccc1C2=O`, the growth is reported as 65.9%.
`COC1OC(CO)C(OC)C(O)C1O` (stereo not given) was tested, and the growth was 98.9%.
For `CN1C(=O)NC(c2ccc(Cl)cc2)(c2ccc(Cl)cc2)C1=O`, the growth was 102%.
In the case of `CC(=O)Nc1ccc(C(=O)c2ccc(S(=O)(=O)Nc3ccccc3)cc2)cc1`, the growth is reported as 85.3%.
Compound `CCCC1OC(c2ccco2)OCC1CC` (stereo not given) has a growth of 117%.
`Cc1ccc2nc(N)nnc2c1` gave a growth of 104%.
With `COC(=O)c1cccc([N+](=O)[O-])c1` the growth was 104%.
`CCOC(=O)C1(N)CCCCC1` showed a growth of 97.1%.
`CCNC(=O)Oc1ccc[nH]c1=O` was tested, and the growth was 91.5%.
Work on `CC(=O)Oc1c(Cl)cccc1-c1ccccc1` yielded a growth of 101%.
`CC(C)N(C(=O)c1ccccc1)C(C)C` gave a growth of 97.8%.
With `OC(CBr)CCBr` (stereo not given) the growth was 86.6%.
For `CCOC(=O)CNC(=O)Sc1ccc(C(C)(C)C)cc1`, the growth was 99.3%.
`O=C(c1ccccc1)c1ccc(-c2ccc(O)cc2)cc1` was tested, and the growth was 23.3%.
`S=C=Nc1ccc2ccccc2c1` showed a growth of 101%.
`C=CCOc1ccc(Cl)cc1Cl` showed a growth of 105%.
In the case of `COc1ccc(Br)c(C=O)c1`, the growth is reported as 31.5%.
`Nc1nc(Cl)cc(Cl)n1` was tested, and the growth was 90.3%.
`Nc1c(Br)cc(O)c2c1C(=O)c1ccccc1C2=O` was tested, and the growth was 83.8%.
`CC(CO)(CO)C(=O)O` gave a growth of 101%.
`C1Cc2onc(-c3noc4c3CCC4)c2C1` showed a growth of 99.2%.
`CC(=O)NCNC(C)=O` was tested, and the growth was 94%.
For `COC(CCCl)c1ccc(Cl)cc1` (stereo not given), the growth was 99%.
`COc1cc(OC)c(NC(=O)C(Sc2nc(C)cc(C)c2C#N)c2ccccc2)cc1Cl` (stereo not given) was tested, and the growth was 95.5%.
`O=C1C=C[C@H](O)[C@@]2(CO)O[C@@H]12` gave a growth of 42.9%.
`CC1CCC(C)(C)c2ccccc21` (stereo not given) showed a growth of 91.4%.
`CC1CN(CCO)CC(C)O1` (stereo not given) showed a growth of 109%.
`CC(C)C(=O)OCCOc1ccc(C(C)(C)C)cc1` was tested, and the growth was 95.4%.
For `NNc1ncccn1`, the growth was 101%.

Same assay, conditions: 100 µM
In the case of `C=CC(C)(C)n1cc(C2=C(O)C(=O)C(c3cn(C(C)(C)C=C)c4ccccc34)=C(O)C2=O)c2ccccc21`, the growth is reported as -81.2% (active) and -91.7% (active).

Source: PubChem BioAssay (NCI)
